HEK293 cAMP cs – raises cAMP in parental HEK293 cells, TSHR agonist counter-screen; parental HEK293 CNG cAMP sensor, membrane potential fluorescence; AID 938; Potency, µM (doses to about 57.1 µM), inactives show top-dose activation, usual class: activators; 73,000 tested, 2.5% active; note: % of control where 0% means no effect; nearly all actives have a fitted effect of over 55% in size
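Counterscreen for endogenous-receptor signalling: CNG-channel HEK 293 cells report cAMP rise by membrane depolarization. After 60 min dye equilibration with 100 uM RO 20-1724, compounds incubated 30 min before bottom-read fluorescence at 590 nm.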
Tau filament bind – tau filament binding. recombinant tau filaments, thioflavin S fluorescence, 15 h; filaments grown with octadecylsulfate alongside compound. Potency, µM (highest dose often 57.1 µM), inactives show at the top dose activity change, negative = inhibition. 71,000 tested, 2% active. AID 596;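 note: % is set by controls: 0 for no effect and ±100 for the full control effect; actives lower thioflavin S fluorescence by blocking filaments or displacing dye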
Target sequence (P10636 whole entry, looked up): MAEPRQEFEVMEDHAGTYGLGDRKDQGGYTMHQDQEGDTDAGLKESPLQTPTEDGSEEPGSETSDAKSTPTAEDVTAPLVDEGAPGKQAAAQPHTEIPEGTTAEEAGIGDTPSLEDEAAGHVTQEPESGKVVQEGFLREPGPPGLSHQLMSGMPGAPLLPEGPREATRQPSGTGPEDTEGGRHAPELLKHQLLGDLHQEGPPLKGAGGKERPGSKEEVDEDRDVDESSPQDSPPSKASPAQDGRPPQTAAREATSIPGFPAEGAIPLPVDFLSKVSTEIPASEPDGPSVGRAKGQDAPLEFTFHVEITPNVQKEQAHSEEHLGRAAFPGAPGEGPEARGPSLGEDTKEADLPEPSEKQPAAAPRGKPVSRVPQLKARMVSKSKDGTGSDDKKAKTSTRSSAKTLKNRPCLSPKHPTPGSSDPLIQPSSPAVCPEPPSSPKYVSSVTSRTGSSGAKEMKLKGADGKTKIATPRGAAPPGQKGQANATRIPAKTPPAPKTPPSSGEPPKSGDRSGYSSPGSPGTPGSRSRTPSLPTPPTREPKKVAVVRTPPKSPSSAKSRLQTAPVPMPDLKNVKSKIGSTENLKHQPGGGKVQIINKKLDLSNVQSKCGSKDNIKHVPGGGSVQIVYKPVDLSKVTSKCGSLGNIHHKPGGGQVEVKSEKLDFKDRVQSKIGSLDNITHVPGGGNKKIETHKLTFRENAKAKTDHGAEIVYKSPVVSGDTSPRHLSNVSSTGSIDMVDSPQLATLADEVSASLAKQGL
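Recombinant tau protein (human, 1 uM final) plus 30 uM ODS in HEPES pH 7.4 with NaCl, DTT and thioflavine S. Compound present from the start; fluorescence at 510 nm after 15 h, 37 C.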
Pol III holo inh – DNA polymerase III holoenzyme inhibition. 71,000 tested, 0.25% active. Potency, µM (top dose mostly 57.1 µM), without a hit: top-dose activity change, negative = inhibition. reconstituted DNA polymerase III holoenzyme replication, biochemical; note: % is set by controls: 0 for no effect and ±100 for the full control effect
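Reconstituted *E. coli* holoenzyme (0.35 nM Pol III, 1 nM beta, 154 nM SSB, 2 nM primase) was preincubated with compound for 15 min at RT. Synthesis on 1.4 nM ssM13Gori ran 35 min, then was stopped with PicoGreen/EDTA and read as dsDNA fluorescence.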
Hsp90 Hop PPI – changes Hsp90-Hop TPR2A binding signal, up or down | AlphaScreen TPR2A-His6 binding biotin-Hsp90 C-terminal peptide | Potency, µM (doses to about 57 µM), without a hit: at the top dose activity change, negative = inhibition | 71,000 tested, 0.44% active; active = well fitted curve in either direction with a large enough effect; inconclusive = small, poorly fitted or top-dose-only effect, or another doubt; note: % is set by controls: 0 for no effect and ±100 for the full control effect
TSHR ag – agonists of human thyroid stimulating hormone receptor. P16473. AID 926. Potency, µM (series often up to 57.1 µM), without a hit: top-dose activation, usual class: activators. 73,000 tested, 0.48% active. HEK293-CNG-TSHR cells (CNG channel as cAMP sensor), membrane potential dye, cAMP; active = well fitted activation curve with a large enough effect in the main read-out, with a control signal flat, not every such curve was filed as active; inconclusive = small, poorly fitted or top-dose-only effect, or a change in a side signal; inactive = no such curve, though single readings can be large or run the other way; % of control where 0% means no effect;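 note: the control signal comes from parental cells without the receptor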
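cAMP rise detected as CNG-channel membrane depolarization by fluorescent dye (emission 590 nm), 30 min after compound, following 60 min dye loading containing 100 uM RO 20-1724 at room temperature. Cells: TSHR/CNG HEK 293, with parental CNG HEK 293 as control.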
Active calls of the source: *; i = inactive; ? = inconclusive; / = not tested or not shown; ! = a repeat was not active; [ ] = remark or other dose. Compounds with a hit are over-represented: about 5.1% of the library has one in this group of screens. Unless noted, calls come from the whole dose curve; as a rule, active = well fitted curve in the direction sought with a large enough effect; inconclusive = small, poorly fitted or top-dose-only effect, or another doubt; inactive = no such curve, though single readings can be large; an effect the other way counts as inactive or inconclusive. Potency is the fitted concentration of half-maximal effect.

SMILES | HEK293 cAMP cs | Tau filament bind | Pol III holo inh | Hsp90 Hop PPI | TSHR ag
C=C(CO)[C@H]1Cc2c(ccc3c(=O)c4c(oc23)COc2cc(OC)c(OC)cc2-4)O1 | -4% | 32µM* | -3% | -6% | -9%
CCOC(=O)c1cnn2c(C(F)(F)F)cc(-c3cn(C)nc3C)nc12 | 2% | 0% | -1% | -7% | 0%
O=C(Nc1nc2ccccc2n1CCOc1ccc(Cl)cc1)c1ccco1 | 25µM* | i | 3% | -5% | ?
CCOC(=O)c1[nH]c(C)c(C(=O)NC2CCCC2)c1C | 25µM* | -12% | -1% | -1% | ?
c1ccc2c[n+](Cc3ccnc4ccccc34)ccc2c1 | 2%[11.4 µM] | -17%[11.4 µM] | -10%[11.4 µM] | 0%[11 µM] | 0%[11.4 µM]
O=C(CN1C(=O)COc2ccccc21)N(Cc1cccnc1)Cc1cccc(F)c1 | 16µM* | -1% | -4% | -5% | ?
CC(=O)OC[C@@H]1O[C@H](CCO/N=C(\C)CCC(=O)OC[C@@H]2O[C@H](C#Cc3ccccc3)C=C[C@@H]2Oc2ccc(C)cc2)C=C[C@@H]1OC(C)=O | -2%[11.4 µM] | / | / | / | 3%[11.4 µM]
Cc1ccc(NC(=O)CSc2nnc(-c3ccccc3Br)o2)cc1C | 15% | 72% | -3% | 0% | 20%
CN(C)Cc1ccccc1-c1nccc(NCc2cccs2)n1 | 25µM* | -4% | -5% | -6% | ?
Cc1ccc(S(=O)(=O)O[C@@H]2[C@H]([C@@H]3COC(C)(C)O3)O[C@H]3OC(C)(C)O[C@@H]32)cc1 | -11%[11.4 µM] | 1%[11.4 µM] | -24%[11.4 µM] | 1%[11 µM] | 0%[11.4 µM]
CCCCn1cnc2c(SC)ncnc21 | 18%[11.4 µM] | 0%[11.4 µM] | -2%[11.4 µM] | -1%[11 µM] | /
CCc1cccc(NC(=O)Cn2cc3c(n2)CCCC3)c1 | 3% | -13% | -2% | -1% | 8%
O=C(Nc1cccc(F)c1)N1CCCC2(CCNCC2)C1 | 9% | 8% | -7% | -6% | 3%
COc1ccc(-n2c(=O)cnc3cnc(Nc4ccccc4)nc32)cc1 | 22% | -13% | -5% | 4% | -2%
N#CCCN1CCN(C(=S)c2ccc(-c3cccc(Cl)c3)o2)CC1 | 22% | 4µM* | 11% | ? | /
CCC12CCCN3CCC4(C(=C(C(=O)OC)C1)Nc1ccccc14)C32 (stereo not drawn) | 25µM* | 0% | -12% | -6% | ?
O=C1C(C=Nc2ccccc2O)=C(O)c2ccccc21 | 4% | ? | -11% | -11% | -10%
O=C(Nc1cccc(-c2nnc(-c3ccccc3)o2)c1)C1CCCCC1 | ? | 15% | 4% | 6% | ?
Nc1cccc(NC(=O)c2cccs2)c1 | 6% | -22% | -3% | -1% | 2%
COCCn1c(=N)c(C(=O)NCCc2ccccc2)cc2c(=O)n3cccc(C)c3nc21 | 1% | 3.2µM* | -3% | -1% | 3%
Cc1ccccc1Cn1nc(C)c(NC(=O)c2cc3nc(-c4ccco4)cc(C(F)(F)F)n3n2)c1C | -7% | 7.9µM* | 0% | -11% | 8%
Cc1ccc(O)c(N=CC2=C(O)c3ccccc3C2=O)c1 | -5% | 7.9µM* | -23% | ? | -20%
CN(C)CCn1c(CO)nc2c1c(=O)n(C)c(=O)n2C | 1%[11.4 µM] | 4%[11.4 µM] | -1%[11.4 µM] | -3%[11 µM] | -4%[11.4 µM]
O=C(c1cccc(F)c1)N1C2C=CC(C2)C1(C(F)(F)F)C(F)(F)F (stereo not drawn) | 23% | -14% | -4% | 3% | 25µM*
CC1CC(C)CN(CCC(=O)Nc2cccc(Cl)c2)C1 (stereo not drawn) | 7% | 20µM* | -8% | -4% | 10%
SMILES | HEK293 cAMP cs | Tau filament bind | Pol III holo inh | Hsp90 Hop PPI | TSHR ag
Cc1ccc2nsnc2c1S(=O)(=O)N1CCN(CCc2ccccc2)CC1 | -18% | 25µM* | -7% | -3% | -27%
O=C(Nc1cnn(C23CC4CC(CC(C4)C2)C3)c1)c1cnn2c(C(F)(F)F)cc(-c3ccco3)nc12 | -3% | 2µM* | -5% | -3% | -17%
COC(=O)[C@H](N)Cc1ccc(Cl)cc1 | 14% | -7% | -6% | -15% | 7%
COc1ccccc1CNc1ncnc2ccc(-c3ccc(N(C)C)cc3)cc12 | -64% | 2µM* | -5% | ? | ?
C[C@@H](CNC(N)=O)NC(N)=O | 2%[11.4 µM] | -1%[11.4 µM] | -7%[11.4 µM] | -1%[11 µM] | -3%[11.4 µM]
Cc1cccc(OCCn2c(NC(=O)c3ccco3)nc3ccccc32)c1 | 32µM* | 370% | -6% | -2% | ?
CSc1nc(N2CCOCC2)c2c(c1C#N)CCCCC2 | 25µM* | 22% | 7% | 2% | ?
c1cn(CCCNc2ncnc3sc4c(c23)CCC4)cn1 | 9% | 6% | -3% | -23% | 7%
O=C(CCN1C(=O)c2ccccc2C1=O)N1CCN(C(=O)c2ccccc2)CC1 | 28% | 10% | -11% | ? | 25µM*
CCC1CCCCN1CC(=O)Nc1cc(C)nn1-c1nc(C)cc(C)n1 (stereo not drawn) | 25µM* | 32% | -3% | -1% | ?
CCN(c1ccccc1)c1cc(C)nc2nc(C)nn12 | 0% | 13% | -2% | -4% | 19%
CNCCCC1c2ccccc2C=Cc2ccccc21 | -1%[25.6 µM] | 5µM*! | 2%[25.6 µM] | -2%[26 µM] | -5%[25.6 µM]
COCc1cc(=O)n2c(-c3ccc(C)cc3)n[nH]c2n1 | -5% | 16µM* | -3% | -6% | -4%[11.4 µM]
CCc1nc2oc3ccccc3c(=O)c2c(=O)n1CCOC | 0% | -15% | 10% | 0% | 5%
CCC(=O)N1CCc2cc(OC)c(OC)cc2C1COc1ccc(C(=O)OC)cc1 (stereo not drawn) | ? | 12% | -5% | -6% | ?
Clc1ccc(OCCCc2nc(-c3cccnc3)no2)c(Cl)c1 | 16µM* | 28% | 0% | 26% | ?
Cc1ccc(-c2cc(C(=O)NC3=NCCS3)c3cc(Br)ccc3n2)o1 | 0% | 13µM* | -3% | -20% | -6%
O=C(NCCCNC(=O)c1cccs1)c1cccs1 | 1% | 9% | -4% | -4% | 4%
O=C(CSc1nnnn1Cc1ccccc1)c1ccccc1 | 32µM* | 6% | ? | 7% | ?
COc1ccc(S(=O)(=O)N2CCCCCC2)cc1C(=O)OCc1c(C)noc1C | 5% | 12% | -7% | 4% | 11%
C[C@@H]1C(=O)NC2=Nc3cccc(Cl)c3CN21 | 0% | 1% | -1% | -3% | /
O=S(=O)(Nc1ccccn1)c1ccc(C2CCCCC2)cc1 | 17% | -3% | 2% | -4% | 13%
NC[C@](O)(CS(=O)(=O)O)c1ccc(Cl)cc1 | -2% | ? | -2% | 1% | 0.13µM*!
O=C(Oc1ccccc1)N1CCC2(CC1)CCN(c1ccccn1)CC2 | 13µM* | 23% | -2% | 0% | ?
CCCn1c(SCC(=O)Nc2ccc3c(c2)OCCO3)nnc1-c1ccco1 | 7% | 15% | -1% | -1% | 0%
O=c1oc2ccccc2c(O)c1/C=N/c1nc(-c2ccc(O)c(O)c2)cs1 | 4%[11.4 µM] | -7%[11.4 µM] | 3%[11.4 µM] | -2%[11 µM] | 6%[11.4 µM]
NNC(=O)c1ccc[n+](CCc2ccccc2)c1 | -7%[11.4 µM] | -5%[11.4 µM] | -10%[11.4 µM] | -4%[11 µM] | -1%[11.4 µM]

Screening data: PubChem BioAssay, National Center for Advancing Translational Sciences (NCATS)
